According to PubChem BioAssay (NCATS):
Results filed as inconclusive are left out. A call without a number means that no potency is given here. Calls of active or inactive are those of the source. The call rests on the fitted dose curve; in most records, active means well fitted inhibition curve with a large enough effect; inconclusive means small, poorly fitted or top-dose-only effect; inactive means flat fitted curve, though single readings scatter.

Experiments:
Assay in all cases: qHTS profiling for inhibitors of Plasmodium falciparum proliferation (AID 504749); further: nearly all actives have a fitted effect of over 60% in size
Conditions in all cases: P. falciparum in erythrocytes, SYBR Green DNA, 72 h; series mostly up to 28.7 µM
CP237 = test system: CP237
How it was run: (§1)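 SYBR Green fluorescence (ex 485 nm, em 535 nm) reports parasite DNA after 72 h compound exposure of infected red cells at 0.3% parasitemia, 2.5% hematocrit; signal normalized to 0.29 uM artemisinin and vehicle wells.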

CP260 = test system: CP260
How it was run: as §1

CP262 = test system: CP262
How it was run: as §1

CP265 = test system: CP265
How it was run: as §1

CP269 = test system: CP269
How it was run: as §1

CP291 = test system: CP291
How it was run: as §1

CP315 = test system: CP315
How it was run: as §1

CP335 = test system: CP335
How it was run: as §1

CP238 = test system: CP238
How it was run: as §1

CP252 = test system: CP252
How it was run: as §1

CP256 = test system: CP256
How it was run: as §1

CP266 = test system: CP266
How it was run: as §1

CP268 = test system: CP268
How it was run: as §1

CP286 = test system: CP286
How it was run: as §1

CP297 = test system: CP297
How it was run: as §1

CP305 = test system: CP305
How it was run: as §1

CP325 = test system: CP325
How it was run: as §1

CP247 = test system: CP247
How it was run: as §1

CP250 = test system: CP250
How it was run: as §1

CP329 = test system: CP329
How it was run: as §1
Potency means the concentration at half of the fitted maximal effect.

Row | SMILES | Potency (CP237) | Potency (CP260) | Potency (CP262) | Potency (CP265) | Potency (CP269) | Potency (CP291) | Potency (CP315) | Potency (CP335) | Potency (CP238) | Potency (CP252) | Potency (CP256) | Potency (CP266) | Potency (CP268) | Potency (CP286) | Potency (CP297) | Potency (CP305) | Potency (CP325) | Potency (CP247) | Potency (CP250) | Potency (CP329)
1 | CCCCCN=C(N)N/N=C/c1c[nH]c2ccc(OC)cc12 | 5.01 µM (active) | 5.01 µM (active) | inactive | 4.47 µM (active) | 13.5 µM (active) | 13.5 µM (active) | inactive | 6.01 µM (active) | – | – | – | – | – | – | – | – | – | – | – | –
2 | C[N+]1(CC2COC(c3ccccc3)(C3CCCCC3)O2)CCCCC1 (centres undefined) | 7.08 µM (active) | 4.47 µM (active) | 5.36 µM (active) | 10 µM (active) | 4.78 µM (active) | 4.78 µM (active) | 6.01 µM (active) | – | 7.08 µM (active) | 10 µM (active) | 10 µM (active) | 8.49 µM (active) | 7.57 µM (active) | 5.01 µM (active) | 6.01 µM (active) | 4.78 µM (active) | 6.75 µM (active) | – | – | –
3 | NC(N)=NN=C(/C=C/c1ccc([N+](=O)[O-])o1)/C=C/c1ccc([N+](=O)[O-])o1 | 3.55 µM (active) | 3.55 µM (active) | inactive | – | – | – | – | 4.78 µM (active) | – | – | – | – | – | 2.24 µM (active) | – | – | – | 7.08 µM (active) | 11.2 µM (active) | –
4 | CN1CCN(C2=Nc3cc(F)ccc3Cc3ccccc32)CC1 | 7.08 µM (active) | inactive | inactive | – | inactive | inactive | inactive | – | inactive | inactive | – | – | inactive | inactive | – | inactive | inactive | – | inactive | inactive
5 | CC1(COc2ccc(CC3SC(=O)NC3=O)cc2)CCCCC1 (centres undefined) | inactive | inactive | inactive | inactive | inactive | inactive | inactive | inactive | inactive | inactive | inactive | inactive | inactive | inactive | – | inactive | inactive | – | inactive | inactive
6 | COc1cc([C@H]2Oc3cc([C@H]4Oc5cc(O)cc(O)c5C(=O)[C@@H]4O)ccc3O[C@@H]2CO)ccc1O | inactive | inactive | inactive | inactive | inactive | inactive | inactive | inactive | inactive | inactive | inactive | inactive | inactive | inactive | inactive | inactive | inactive | – | inactive | inactive
7 | CCCCCCCCCCCCOCCOCCOCCOCCOCCOCCOCCOCCOCCO | inactive | – | inactive | – | inactive | inactive | inactive | – | – | – | – | inactive | inactive | inactive | inactive | inactive | inactive | – | – | inactive
8 | COc1cc(C(=O)N2CCCCCCC2)cc(OC)c1OC | inactive | inactive | inactive | inactive | inactive | inactive | inactive | inactive | inactive | inactive | inactive | inactive | inactive | inactive | inactive | inactive | inactive | inactive | – | inactive
9 | COc1ccc(C(=O)c2ccccc2)c(O)c1 | inactive | – | inactive | – | inactive | inactive | inactive | – | inactive | inactive | inactive | inactive | inactive | inactive | inactive | – | inactive | inactive | – | inactive
10 | C[N+]1(C)CCC(=C(c2ccccc2)c2ccccc2)CC1 | inactive | – | – | inactive | – | – | inactive | – | inactive | inactive | – | – | – | – | inactive | – | – | inactive | inactive | inactive
11 | CN(CCCN1c2ccccc2CCc2ccccc21)CC(=O)c1ccc(Cl)cc1 | 12.6 µM (active) | 10 µM (active) | inactive | 11.2 µM (active) | – | – | inactive | 13.5 µM (active) | – | – | – | – | – | 7.08 µM (active) | – | inactive | – | – | – | –
12 | CN1CCc2cccc3c2[C@H]1Cc1ccc(O)c(O)c1-3 | 6.31 µM (active) | 11.2 µM (active) | – | – | 16.9 µM (active) | – | – | 3.79 µM (active) | – | – | – | 8.49 µM (active) | – | 6.31 µM (active) | – | – | – | – | 8.91 µM (active) | –
13 | N=C(N)N1CCc2ccccc2C1 | inactive | – | inactive | inactive | inactive | inactive | inactive | inactive | inactive | inactive | inactive | inactive | inactive | inactive | inactive | inactive | inactive | inactive | inactive | inactive
14 | NCc1ccccc1Sc1ccccc1CO | 8.91 µM (active) | inactive | – | inactive | inactive | inactive | inactive | – | inactive | inactive | – | inactive | – | inactive | – | inactive | inactive | inactive | inactive | inactive
15 | O=C(Oc1cccc2cccnc12)c1ccccc1 | inactive | – | inactive | inactive | inactive | inactive | – | inactive | inactive | inactive | inactive | inactive | inactive | inactive | inactive | inactive | – | inactive | inactive | inactive
16 | CCN(CC)CCOc1ccc2c(c1)C(=O)c1cc(OCCN(CC)CC)ccc1-2 | 12.6 µM (active) | – | inactive | – | – | – | inactive | – | – | – | 11.2 µM (active) | – | – | 10 µM (active) | – | – | – | – | – | –

Row | SMILES | Potency (CP237) | Potency (CP260) | Potency (CP262) | Potency (CP265) | Potency (CP269) | Potency (CP291) | Potency (CP315) | Potency (CP335) | Potency (CP238) | Potency (CP252) | Potency (CP256) | Potency (CP266) | Potency (CP268) | Potency (CP286) | Potency (CP297) | Potency (CP305) | Potency (CP325) | Potency (CP247) | Potency (CP250) | Potency (CP329)
17 | N/C(=N\N=C\c1ccc(Cl)cc1)N/N=C/c1ccc(Cl)cc1 | 10 µM (active) | 3.55 µM (active) | inactive | – | inactive | inactive | inactive | – | – | – | 10 µM (active) | inactive | inactive | 3.55 µM (active) | inactive | inactive | inactive | – | – | inactive
18 | O=S(c1cc(Cl)cc(Cl)c1O)c1cc(Cl)cc(Cl)c1O | 7.08 µM (active) | – | – | – | – | – | – | – | – | – | – | – | – | inactive | – | – | – | – | 28.2 µM (active) | –
19 | CN(C)CCC[C@@]1(c2ccc(F)cc2)OCc2cc(C#N)ccc21 | inactive | inactive | inactive | inactive | – | inactive | – | inactive | inactive | inactive | – | inactive | inactive | inactive | – | inactive | inactive | inactive | inactive | inactive
20 | CCc1ccc(C(=O)C(C)CN2CCCCC2)cc1 (centres undefined) | inactive | – | inactive | inactive | inactive | inactive | inactive | inactive | inactive | inactive | inactive | inactive | inactive | inactive | inactive | inactive | inactive | inactive | inactive | inactive
21 | Cc1nc(-c2ccc(Cl)cc2)oc1COC(C)(C)C(=O)O | inactive | inactive | inactive | inactive | inactive | inactive | inactive | inactive | inactive | inactive | inactive | inactive | inactive | inactive | inactive | inactive | inactive | – | inactive | inactive
22 | OC(C#CCN1CCCC1)(c1ccccc1)c1ccccc1 | 5.01 µM (active) | 8.91 µM (active) | – | – | – | – | inactive | – | – | – | – | inactive | – | – | 12 µM (active) | – | – | – | – | –
23 | CCN(CC)CCOC(=O)C1(c2ccccc2)CCCC1 | 2.82 µM (active) | – | inactive | inactive | – | – | – | – | inactive | inactive | inactive | – | – | – | – | – | – | – | inactive | inactive
24 | C#C[C@]1(O)CC[C@H]2[C@@H]3CCC4=CC(=O)CC[C@@H]4[C@H]3CC[C@@]21CC | 6.31 µM (active) | – | inactive | inactive | inactive | inactive | inactive | inactive | inactive | inactive | inactive | inactive | inactive | inactive | inactive | inactive | inactive | inactive | inactive | inactive
25 | CC(C)(Cc1c[nH]c2ccccc12)NCC(O)COc1ccccc1C#N (centres undefined) | 10 µM (active) | – | – | – | – | – | inactive | – | – | – | – | – | – | – | – | – | inactive | – | – | –
26 | Oc1c(Cl)cc(Cl)c(Cl)c1Cc1c(O)c(Cl)cc(Cl)c1Cl | 11.2 µM (active) | – | – | – | – | – | 6.75 µM (active) | – | 10 µM (active) | 8.91 µM (active) | inactive | – | – | – | – | – | – | 8.91 µM (active) | – | 13.5 µM (active)
27 | Cc1cccc(C)c1NC(=O)c1ccccc1C(=O)O | inactive | inactive | inactive | inactive | inactive | inactive | inactive | inactive | inactive | inactive | – | inactive | inactive | inactive | inactive | inactive | inactive | inactive | inactive | inactive
28 | CN(C)CCN1C(=O)c2ccccc2N(C)c2ccccc21 | 3.98 µM (active) | – | inactive | 12.6 µM (active) | – | – | inactive | – | – | – | – | inactive | – | – | 13.5 µM (active) | – | – | – | inactive | inactive
29 | Cc1cc2c(OCC(CNC(C)(C)C)OC(=O)c3ccccc3)cccc2[nH]1 (centres undefined) | 11.2 µM (active) | 11.2 µM (active) | inactive | inactive | – | – | inactive | – | inactive | inactive | inactive | inactive | – | 8.91 µM (active) | – | – | inactive | – | inactive | inactive
30 | CC(=O)NCCCCCC(=O)O | inactive | inactive | inactive | inactive | inactive | inactive | inactive | inactive | inactive | inactive | inactive | inactive | inactive | inactive | inactive | inactive | inactive | inactive | – | inactive
31 | CCCN(CCc1cccs1)[C@H]1CCc2c(O)cccc2C1 | 3.16 µM (active) | 12.6 µM (active) | – | 11.2 µM (active) | 15.1 µM (active) | 10.7 µM (active) | – | 8.49 µM (active) | 10 µM (active) | 11.2 µM (active) | – | – | 10.7 µM (active) | 10 µM (active) | 6.75 µM (active) | 13.5 µM (active) | 12 µM (active) | 8.91 µM (active) | – | –
32 | CC(C)NCC(O)c1ccc2ccccc2c1 (centres undefined) | 4.47 µM (active) | 6.31 µM (active) | – | 10 µM (active) | – | – | – | 12 µM (active) | 10 µM (active) | 11.2 µM (active) | – | inactive | – | 11.2 µM (active) | – | – | – | 7.94 µM (active) | – | inactive
